From PubChem BioAssay
A3A deaminase: APOBEC3A ssDNA deaminase inhibitors, primary screen, selectivity assay for APOBEC3G inhibitor project, biochemical, FAM/TAMRA oligo cleavage fluorescence; DNA dC->dU-editing enzyme APOBEC-3A (Homo sapiens), P31941; recombinant A3A, FAM/TAMRA ssDNA deamination fluorescence; inhibition, % at 20 µM; 330,000 tested, 0.41% active;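 active = at least 40% inhibition at 20 µM here, with at most 30% in a related deaminase screen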
Target sequence (P31941 whole entry, looked up): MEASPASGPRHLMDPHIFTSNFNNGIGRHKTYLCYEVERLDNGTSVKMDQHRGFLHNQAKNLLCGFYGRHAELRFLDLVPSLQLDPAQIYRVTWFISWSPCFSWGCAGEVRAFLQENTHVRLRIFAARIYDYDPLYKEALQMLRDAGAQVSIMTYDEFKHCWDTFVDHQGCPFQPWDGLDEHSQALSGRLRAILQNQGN
Yeast superoxide: reduction of superoxide in aged yeast, primary screen, HTS. S. cerevisiae aged cells, superoxide DHE fluorescence; hits give low values. superoxide response (% of plate mean), % at 10 µM. 330,000 tested, 0.18% active. AID 2690, 2010;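 active = superoxide response under a set limit, about three screen SD below normal, cut at about 65% in these data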;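 also: yeast aged for seven days with compound at 30 °C before DHE staining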
APOBEC3G inh: APOBEC3G DNA deaminase inhibitors, primary screen, biochemical, fluorescence, single-stranded DNA substrate, uHTS | DNA dC->dU-editing enzyme APOBEC-3G (Homo sapiens), Q9HC16 | recombinant A3G, ssDNA deamination FAM/TAMRA fluorescence | inhibition, % at 20 µM | 330,000 tested, 0.28% active;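 active = inhibition of at least 40% at 20 µM, with no more than 30% in the related APOBEC3A deaminase screen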
ALR inh: inhibitors of human ALR sulfhydryl oxidase, primary screen, biochemical, H2O2 detection, HRP-luminol luminescence, single point; FAD-linked sulfhydryl oxidase ALR (Homo sapiens), P55789; purified ALR, DTT oxidation; inhibition, % (test concentration not listed); 290,000 tested, 3.8% active;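 active = mean replicate inhibition above about 79%, with every replicate also reaching it, limit read from the data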
Target sequence (P55789 whole entry, looked up): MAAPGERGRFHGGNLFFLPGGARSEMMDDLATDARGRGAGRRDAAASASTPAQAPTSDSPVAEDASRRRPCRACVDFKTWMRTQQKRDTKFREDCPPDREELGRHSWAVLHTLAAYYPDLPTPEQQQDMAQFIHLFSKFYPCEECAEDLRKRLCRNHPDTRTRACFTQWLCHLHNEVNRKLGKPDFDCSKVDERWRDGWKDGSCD
CendR NRP1 mod: modulators of CendR peptide binding to NRP-1, primary screen, biochemical, fluorescence polarization, uHTS; Neuropilin-1 (Homo sapiens), O14786; FAM-RPARPAR peptide binding to NRP-1; inhibition, % at 25 µM; 360,000 tested, 0.85% active; AID 602438, 2012;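 active = inhibition or corrected inhibition above about 18%, plus a signal ratio from 0.5 to 1.5, limit read from the data, passing the limit was not always enough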
PfM18AAP inh: PfM18AAP inhibitors, malaria aminopeptidase, primary screen, biochemical, QFRET, recombinant enzyme. M18 aspartyl aminopeptidase (Plasmodium falciparum 3D7). H-Glu-NHMec fluorogenic cleavage. inhibition, % at 7.35 µM. 290,000 tested, 1.2% active;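 active = inhibition above the campaign mean inhibition over all tested compounds plus 3 SD, cut at about 28% in these data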
Each line names hits and unclear results; the compound was inactive in the other large screens. Rows were chosen to be rich in hits. Some 5.2% of all compounds tested hit in one or more screens of this group.

O=C(NN1CCOCC1)c1ccc(Br)cc1	none (no result: PfM18AAP inh)
CC(C)Oc1ccc(S(=O)(=O)N2CCCCC2)cc1NC(=O)CC1OC(=O)c2ccccc21 (stereo not given)	none (no result: PfM18AAP inh)
Nc1ccc(N2CCN(c3ccccc3)CC2)c(F)c1	ALR inh 79
COC(=O)Nc1sc2c(c1C(N)=O)CCC(C)C2 (stereo not given)	PfM18AAP inh 49
CC(=O)Nc1ccc(SCC(=O)Nc2cc(C)on2)cc1	ALR inh 99
N#Cc1c(-c2ccccc2)nc(SCc2nc(N)nc(N3CCCCC3)n2)[nH]c1=O	ALR inh 97
Cc1ccccc1NC(=O)CSc1n[nH]c(-c2ccccn2)n1	none
COc1ccc([C@H]2CC(=O)C[C@@H](CCn3cc(-c4ccc(F)cc4)nn3)O2)cc1	none (no result: A3A deaminase, Yeast superoxide, APOBEC3G inh, ALR inh, PfM18AAP inh)
CCn1c(CCn2c3ccccc3c3ccccc32)n[nH]c1=S	ALR inh 88.2, CendR NRP1 mod 40.3
CC(=O)Nc1ccc(SCC(=O)Nc2cc(C(C)(C)C)nn2-c2ccccc2)cc1	ALR inh 89
Cc1ccc(-c2csc(NC(=O)/C=C/c3ccco3)c2C(=O)O)cc1	ALR inh 97
O=[N+]([O-])C(=C1Nc2ccccc2N1)/C(Cl)=C(/Cl)Br	ALR inh 88.9
COc1ccccc1NC(=O)CCCCCN1C(=O)c2cccc3cccc(c23)C1=O	none
CCOC(=O)C(=O)NNc1ccccc1C	ALR inh 98
CCCc1cc(=O)[nH]c(SCc2csc(-c3ccccc3)n2)n1	ALR inh 98.8
CC(=O)Nc1ccc(SCC(=O)N(CCC#N)c2ccc(C)cc2)cc1	ALR inh 96.7
CCNS(=O)(=O)c1ccc(CCC(=O)O)cc1	CendR NRP1 mod 26
Cc1ccc(C)c(NC(=O)C(=O)NCCCN2CCOCC2)c1	CendR NRP1 mod 33.3
CC(C)Oc1ccc(Cc2cnc(=S)[nH]c2N)cc1	PfM18AAP inh 31
O=c1cc(O)nc(SCc2ccccc2)[nH]1	ALR inh 98
COc1ccc(C(=O)Nc2ccc3ccccc3c2)c(OC)c1	none
C#CCOCCOCCOCCNc1nc(N2CCN(C(=O)CCCCCCCCCCNC(=O)[C@H](CO)n3cc(CCCSC)nn3)CC2)nc(N2CCN(C(=O)CCCCCCCCCCNC(=O)[C@H](CCCN=C(N)N)n3cc(C[C@@H](C)CC)nn3)CC2)n1	CendR NRP1 mod 25.1 (no result: PfM18AAP inh)
OC(c1ccc2ccccc2c1)c1ncc(-c2cccc3ccccc23)[nH]1 (stereo not given)	none (no result: A3A deaminase, Yeast superoxide, APOBEC3G inh, ALR inh, PfM18AAP inh)
O=C(OCC(=O)N1CCN(c2ccccc2)CC1)c1ccc(Cl)nc1	ALR inh 97.1 (no result: PfM18AAP inh)
CCOC(=O)c1nnn2c1nc(SCC(C)=O)c1ccccc12	ALR inh 88
C#CCOCCOCCOCCNc1nc(N2CCN(C(=O)CCCCCCCCCCNC(=O)[C@H](CO)n3cc(CCCSC)nn3)CC2)nc(N2CCN(C(=O)CCCCCCCCCCNC(=O)[C@H](CCCCN)n3cc(CCO)nn3)CC2)n1	none (no result: PfM18AAP inh)
CCOC(=O)c1c(NC(=O)CSc2nnc(CNc3ccc(Cl)cc3)o2)sc(C)c1C	ALR inh 84
Cc1ccc(C)c(NC(=O)CCN2CCCC(C)C2)c1 (stereo not given)	none
COc1ccc(C(CC(=O)N2CCCCC2)c2c(O)cc(OC)cc2OC)cc1 (stereo not given)	none (no result: Yeast superoxide, ALR inh, PfM18AAP inh)
COc1ccc(CCNC(=O)c2ccc3c(c2)NC(=O)C(CSCc2cc(C)ccc2C)N3)cc1OC (stereo not given)	ALR inh 99 (no result: CendR NRP1 mod)
CN(C)CCCN1C(=O)c2cccc3c(Br)ccc(c23)C1=O	CendR NRP1 mod 25
Cc1ccc(N2C(=O)c3ccccc3C2C(=O)c2ccc(O)cc2O)cc1 (stereo not given)	PfM18AAP inh 30
Cc1cccc(N2CCN(c3cccc(C)c3)C2c2cccnc2)c1	ALR inh 95
COC(=O)C1Cc2c([nH]c3ccccc23)C(C)N1 (stereo not given)	none
O=C(O)c1ccccc1-c1ccccc1C(=O)Nc1ccc2c(c1)oc(=O)c1ccccc12	none (no result: A3A deaminase, Yeast superoxide, APOBEC3G inh, ALR inh, PfM18AAP inh)
Cc1ccc(S(=O)(=O)CCC(=O)c2ccc(O)cc2O)cc1	ALR inh 98
CC(=O)OCC(=O)C1(O)CCC2C3CC(C)C4=CC(=O)C=CC4(C)C3=CCC21C (stereo not given)	CendR NRP1 mod 19 (no result: A3A deaminase, Yeast superoxide, APOBEC3G inh, ALR inh, PfM18AAP inh)
